Most compounds without a hit are left out; they make up all but 1.2% or so of the library.
RGS7-Gao reg = modulates binding of RGS7 to human Galphao; P09471; Multiplexed bead flow cytometry; actives lie on both sides; binding response (% of control), % at 10 µM; 0.35% of 220,000 active; AID 1439; in the data active means binding response below about 49% or above about 150%; inconclusive means no clear call, values can overlap the other calls; inactive means in between;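 further: fluorescent Galphao held in activated GDP-AlF4 state binding bead-coupled RGS7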
Target sequence (P09471 whole entry, looked up): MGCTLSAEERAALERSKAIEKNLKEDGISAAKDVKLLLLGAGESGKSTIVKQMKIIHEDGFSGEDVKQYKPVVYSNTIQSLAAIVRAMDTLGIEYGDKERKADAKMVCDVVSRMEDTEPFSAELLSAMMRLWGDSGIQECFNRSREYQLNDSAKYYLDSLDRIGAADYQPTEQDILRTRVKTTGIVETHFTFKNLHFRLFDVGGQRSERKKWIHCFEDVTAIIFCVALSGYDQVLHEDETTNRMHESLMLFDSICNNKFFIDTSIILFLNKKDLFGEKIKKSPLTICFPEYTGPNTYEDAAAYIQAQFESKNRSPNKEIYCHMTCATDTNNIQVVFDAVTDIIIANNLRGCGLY
GSH bead fluor = GSH bead compound fluorescence profile; 0.25% of 190,000 active; GSH beads flow cytometry, compound fluorescence 488/530 nm; active compounds read high; fluorescence (KMESF) at 10 µM; in the data active means fluorescence above about 89;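 further: glutathione beads carrying GST-tagged Bcl family fusion proteins plus one bare bead set; values are compound well signal with DMSO vehicle wells as background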
RGS8-Gao reg = human RGS8-Galphao interaction regulation; response (percent of control binding), % at 10 µM; multiplexed bead flow cytometry, RGS8-Galphao binding; actives lie on both sides; AID 1423; 0.34% of 220,000 active; P09471; in the data active means response below about 60% or above about 140%; inactive means in between;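 further: Galphao activated as the GDP aluminium fluoride complex binding bead-coupled RGS8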
RGS16-Gao HTS = regulators of human RGS16-Galphao interaction; O15492+P09471; bead-based flow cytometry RGS16-Galphao binding, fluorescence; actives lie on both sides; binding response (% of control), % at 10 µM; 0.38% of 220,000 active;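 further: Galphao activated by GDP with aluminum fluoride before binding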
RGS4-Gao reg = modulates binding of RGS4 to human Galphao; P09471; Multiplexed bead flow cytometry; actives lie on both sides; binding response (% of control), % at 10 µM; 0.33% of 220,000 active; AID 1415; in the data active means binding response below about 49% or above about 150%; inactive means in between;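 further: fluorescent Galphao activated with aluminum fluoride binding bead-coupled RGS4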
Avidin fluor = avidin bead compound fluorescence profile; Avidin beads, compound fluorescence 488/530 nm, flow cytometry; active compounds read high; fluorescence (KMESF) at 10 µM; 0.38% of 220,000 active; in the data active means fluorescence above about 47
RGS-Gao = modulates binding between human RGS4 and Galphao; shares compounds with RGS16-Gao HTS; multiplexed bead flow cytometry, RGS–Galpha-o binding; AID 1504; RGS4–Galpha-o binding response, % at 10 µM; 99% of 1,600 active;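 further: fluorescently labeled Galpha-o bound to GDP with aluminium fluoride binding biotinylated RGS beads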
Target sequence (P09471 whole entry, looked up): as above
Target sequence (P49798 whole entry, looked up): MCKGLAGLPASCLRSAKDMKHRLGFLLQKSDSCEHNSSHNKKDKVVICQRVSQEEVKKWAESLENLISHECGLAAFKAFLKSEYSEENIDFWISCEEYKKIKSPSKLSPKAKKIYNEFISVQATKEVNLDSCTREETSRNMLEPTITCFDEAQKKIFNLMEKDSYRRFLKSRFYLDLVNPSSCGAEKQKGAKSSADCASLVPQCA
Biotin-avidin = counter-screen: compounds disrupting biotin binding to avidin beads; shares compounds with RGS16-Gao HTS; streptavidin beads, fluorescein-biotin binding, flow cytometry; inhibition, % at 10 µM; 1,700 tested, under 10 active; AID 1783;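 active means inhibition above 50%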;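 further: median green fluorescence of gated singlet beads compared with DMSO control wells; 0% = DMSO wells and 100% = complete loss of bead fluorescence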
RGS8-Gao single = confirmation of regulators of human RGS8-Galphao interaction | shares compounds with RGS16-Gao HTS | bead-based flow cytometry RGS8-Galphao binding, fluorescence; actives lie on both sides | binding response (% of control), % at 10 µM | 3% of 1,700 active; in the data active means binding response below about 72% or above about 130%; inactive means in between;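 further: Galphao activated as GDP AlF4 complex before binding bead RGS8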
RGS7-Gao single = RGS7-Galphao interaction regulation, single point confirmation. shares compounds with RGS16-Gao HTS. 7.8% of 1,700 active. response (percent of control binding), % at 10 µM. bead-based flow cytometry RGS7-Galphao binding; actives lie on both sides; in the data active means response below about 75% or above about 130%; inactive means in between;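 further: fluorescent Galphao activated with GDP and aluminum fluoride binding bead-coupled RGS7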
RGS16-Gao single = RGS16-Galphao interaction regulation, single point confirmation. bead-based flow cytometry, RGS16-Galphao binding; actives lie on both sides. AID 1838. response (% of control binding), % at 10 µM. 4% of 1,700 active. shares compounds with RGS16-Gao HTS; in the data active means response below about 74% or above about 130%; inactive means in between;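 further: Galphao activated as the GDP aluminium fluoride complex binding bead-coupled RGS16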
RGS4-Gao confirm = RGS4-Galphao interaction regulation, single point confirmation. shares compounds with RGS16-Gao HTS. RGS4-Galphao binding, multiplexed bead flow cytometry; actives lie on both sides. binding response (% of control), % at 10 µM. 4% of 1,700 active. AID 1840; in the data active means binding response below about 74% or above about 130%; inactive means in between
RGS19-Gao single = confirmation of regulators of human RGS19-Galphao interaction. shares compounds with RGS16-Gao HTS. bead-based flow cytometry RGS19-Galphao binding; actives lie on both sides. response (percent of control binding), % at 10 µM. 5% of 1,700 active. AID 1841; in the data active means response below about 50% or above about 160%; inactive means in between;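 further: 100% = no compound control and 0% = blank background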
An asterisk follows results filed as active; u = inconclusive; x = no result given; [ ] = remark or other dose. Unless noted, how the calls were made is not given here.

SMILES | RGS7-Gao reg | GSH bead fluor | RGS8-Gao reg | RGS16-Gao HTS | RGS4-Gao reg | Avidin fluor | RGS-Gao | Biotin-avidin | RGS8-Gao single | RGS7-Gao single | RGS16-Gao single | RGS4-Gao confirm | RGS19-Gao single
Cc1ccc(CC(=O)O/N=C(\N)Cc2ccc([N+](=O)[O-])cc2)cc1 | 88 | 7 | 78 | 17* | 92 | 9 | 92* | x | x | x | x | x | x
Cc1ccccc1C([O-])=Nc1ccc[n+](-c2nc3ccccc3nc2NS(=O)(=O)c2ccccc2)c1 | u | x | 102 | 101 | 119 | x | x | x | x | x | x | x | x
COc1ccc(-n2c3c(cc(C(=O)NNc4ccccc4)c2=O)C(=O)CC(C)(C)C3)cc1 | 47* | 13 | 59* | 43 | 47* | 7 | x | -3 | 95 | 87 | 93 | 90 | 69
Cc1cccc2cc(COC(=O)c3ccccn3)c(=O)[nH]c12 | 71 | 8 | 74 | -25* | 69 | 8 | 69* | -1 | 98 | 99 | 100 | 97 | 107
Cc1cc(Br)ccc1OCC(=O)NNC(=O)C(=O)Nc1ccccc1 | 98 | 26 | 101 | 104 | 98 | 12 | x | x | x | x | x | x | x
OC[C@@H]1CCCN1Cc1cn(-c2ccccc2)nc1-c1ccc2c(c1)OCO2 | 104 | 17 | 102 | 97 | 104 | 4 | x | x | x | x | x | x | x
CC(=O)N1CCN(C(=S)NCc2ccccc2)CC1 | 106 | 16 | 138 | 257*[activator] | 110 | 6 | 110* | -2 | 99 | 102 | 97 | 97 | 94
N#Cc1cc(C(=O)c2ccccc2O)cn(-c2nccs2)c1=O | 66 | 18 | 58* | 22 | 57 | 5 | 57* | 1 | 106 | 104 | 105 | 102 | 115
O=C(CC(c1ccccc1)c1ccco1)Nc1nccs1 (stereo not drawn) | 99 | 24 | 103 | 116 | 103 | 2 | x | x | x | x | x | x | x
CNc1ncnc2sc(-c3ccccc3)cc12 | 11* | 11 | 16* | 13* | 24* | 0 | x | 2 | 104 | 103 | 104 | 102 | 98
O=C1N(CN2CCC3(CC2)OCCO3)c2ccccc2C12OCCCO2 | 100 | 9 | 99 | 104 | 95 | 21 | x | x | x | x | x | x | x
CN(Cc1ccccc1NS(=O)(=O)c1ccc2ccccc2c1)C1CCCCC1 | 102 | 13 | 106 | 108 | 103 | 22 | x | x | x | x | x | x | x
Cc1ccc(C(=O)N/N=C/C=C/c2ccccc2)o1 | 230*[activator] | 20 | 98 | 116 | 113 | 36 | 113* | 0 | 98 | 97 | 96 | 95 | 106
COCCn1c(SCC(=O)Nc2nnc(C)s2)nnc1-c1ccncc1 | x | 17 | x | x | x | x | x | 0 | 96 | 101 | 96 | 104 | 105
COc1cc2[nH]c(=O)n(Cc3ccc(C(=O)NC4CCCC4)cc3)c(=O)c2cc1OC | 104 | 10 | 107 | 106 | 111 | 24 | x | x | x | x | x | x | x
COc1ccccc1OCCOCCOc1ccc(C)cc1Br | 89 | 10 | 80 | 22* | 89 | 7 | 89* | -2 | 101 | 98 | 100 | 101 | 96
CN(C)C(=S)Nc1ccc2c(c1)OCCO2 | u | x | 69 | 46 | 40* | 4 | x | 0 | 100 | 97 | 101 | 101 | 112
Cn1c(-c2ccc(F)cc2)cnc1NCc1cc2c(cc1[N+](=O)[O-])OCO2 | 104 | 9 | 104 | 110 | 103 | 15 | x | x | x | x | x | x | x
COc1ccc(C)cc1-n1nnnc1SCC1CCCO1 (stereo not drawn) | 21* | 24 | 16* | 17* | 26* | 2 | x | -2 | 108 | 108 | 108 | 106 | 118
Cc1ccc2c(C(=O)CN3CCN(c4ccccc4)CC3)c(C)[nH]c2c1 | 99 | 24 | 99 | 99 | 97 | 5 | x | x | x | x | x | x | x
COc1cccc(CN2CCNC(=O)C2CC(=O)NCCn2ccc3ccccc32)c1OC (stereo not drawn) | 100 | 21 | 96 | 96 | 97 | 9 | x | x | x | x | x | x | x
Cc1cc(=O)n(-c2ccc(Cl)cc2)c(=O)[nH]1 | u | 14 | 100 | 99 | 102 | 7 | x | x | x | x | x | x | x
CC1=[N+](C)c2ccc3ccccc3c2C1(C)C | 96 | 18 | 98 | 95 | 96 | 4 | x | x | x | x | x | x | x
Cc1ccccc1/C=C/c1nc2ccccc2c(=O)[nH]1 | u | x | 42* | 14* | 7.3* | 0 | x | -2 | 102 | 100 | 102 | 102 | 108
O=C(O)c1nnn(-c2cccc(C(F)(F)F)c2)c1-c1ccccc1 | u | x | 102 | 107 | 99 | 6 | x | x | x | x | x | x | x
CCn1c(SCC(=O)N2CCCC(C)C2)nnc1-c1ccc(S(=O)(=O)N2CCN(C)CC2)cc1 (stereo not drawn) | x | 40 | x | x | x | x | x | 0 | 99 | 97 | 96 | 98 | 100
S=C(Nc1ccc2c(c1)OCO2)Nc1ccc2c(c1)OCO2 | 159*[activator] | 22 | 141*[activator] | 146 | 142 | 10 | 142* | 0 | 100 | 103 | 99 | 102 | 92
CC(=O)N/N=C(\C)C1COc2ccccc2O1 (stereo not drawn) | u | x | 100 | 104 | 103 | 5 | x | x | x | x | x | x | x

High-throughput results deposited in PubChem BioAssay by NMMLSC.
